Experimental data reported in PubChem BioAssay.
Unmarked numbers belong to inactive results. For some of these results: Entries with a potency or affinity are not part of this list. Calls of active or inactive are those of the source. Unless noted, the rule behind the calls is not given here.

Columns and labels:
[1] = antimalarial activity against Dd2 strain (AID 2302;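 active = growth inhibition above 50% at the single 2 µM test dose, taken to imply half-maximal potency below 2 µM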;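 note: 0% = DMSO untreated growth and 100% = chloroquine plus artemisinin killed control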); conditions: P. falciparum Dd2 in RBCs, LDH growth readout, 72 h; at 2 µM; active compounds read high
[2] = human hepatoma cell viability loss – ATP luminescence, cytotoxicity control for P. falciparum antimalarial project, primary screen (AID 2303;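 active = inhibition above 50%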;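 note: 0% = DMSO wells and 100% = digitonin-killed cells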); conditions: HepG2 viability, 24-48 h, at 10 µM, active compounds read high
[3] = biological target: L-lactate dehydrogenase (Plasmodium falciparum (isolate CDC / Honduras)) (UniProt Q27743); assay: PfLDH activity inhibition – cell lysate, 3D7 strain, counter-screen for P. falciparum growth inhibition project (AID 2304);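 note: 0% = vehicle and 100% = reference inhibitor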; conditions: P. falciparum 3D7 crude extract, LDH APAD/NBT absorbance; at 2 µM; active compounds read high
[4] = inhibition of 3D7 malaria parasite growth – strain 3D7 (AID 2306);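 note: 0% = DMSO wells and 100% = chloroquine plus artemisinin control wells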; conditions: P. falciparum 3D7 erythrocytic growth, LDH absorbance, 72 h; at 2 µM; active compounds read high
[5] = biological target: Calcium-dependent protein kinase 1 (Plasmodium falciparum (isolate 3D7)) (UniProt P62344); assay: PfCDPK1 kinase inhibitors, biochemical, TCAMS library (AID 1159585; cut-off not given, nearly all actives have IC50 up to about 0.98 µM;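 note: inhibitors leave more ATP so luminescence rises with inhibition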); conditions: recombinant PfCDPK1, Kinase-Glo ATP depletion luminescence
[6] = biological target: Plasmodium falciparum protein kinase 6 (PK6, PF3D7_1337100) (UniProt Q8IDW1); assay: PfPK6 kinase inhibitors, biochemical, TCAMS library (AID 1159586); conditions: recombinant PfPK6, Kinase-Glo ATP depletion luminescence
[7] = biological target: Protein kinase 7 (PK7), Plasmodium falciparum 3D7 (PF3D7_0213400) (UniProt Q7YTF7); assay: inhibition of Plasmodium PK7 catalytic activity – biochemical, TCAMS antimalarial set, Kinase-Glo luminescence (AID 1159587); conditions: recombinant PfPK7, Kinase-Glo ATP depletion luminescence
[8] = biological target: Calcium-dependent protein kinase 4 (Plasmodium falciparum (isolate 3D7)) (UniProt Q8IBS5); assay: PfCDPK4 kinase inhibitors, biochemical, TCAMS library (AID 1159588; cut-off not given, nearly all actives have IC50 up to about 0.91 µM); conditions: recombinant PfCDPK4, Kinase-Glo ATP depletion luminescence
Calcium-dependent protein kinase 4 (Plasmodium falciparum (isolate 3D7)), sequence (Q8IBS5 whole entry, looked up): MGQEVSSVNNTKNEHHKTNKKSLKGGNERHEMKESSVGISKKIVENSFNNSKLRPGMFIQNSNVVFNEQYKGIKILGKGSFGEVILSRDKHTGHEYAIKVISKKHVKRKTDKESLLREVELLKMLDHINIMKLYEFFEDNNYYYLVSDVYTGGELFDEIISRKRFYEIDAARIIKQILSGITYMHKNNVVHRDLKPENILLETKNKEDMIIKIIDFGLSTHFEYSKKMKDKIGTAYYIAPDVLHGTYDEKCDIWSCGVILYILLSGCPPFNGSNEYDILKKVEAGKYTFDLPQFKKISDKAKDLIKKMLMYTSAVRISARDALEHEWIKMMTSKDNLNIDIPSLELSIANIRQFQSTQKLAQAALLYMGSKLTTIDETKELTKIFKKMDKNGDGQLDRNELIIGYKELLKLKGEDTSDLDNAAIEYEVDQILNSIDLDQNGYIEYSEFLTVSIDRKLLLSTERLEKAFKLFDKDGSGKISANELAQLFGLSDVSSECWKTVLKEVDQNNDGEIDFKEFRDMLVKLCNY

Calcium-dependent protein kinase 1 (Plasmodium falciparum (isolate 3D7)), sequence (P62344 whole entry, looked up): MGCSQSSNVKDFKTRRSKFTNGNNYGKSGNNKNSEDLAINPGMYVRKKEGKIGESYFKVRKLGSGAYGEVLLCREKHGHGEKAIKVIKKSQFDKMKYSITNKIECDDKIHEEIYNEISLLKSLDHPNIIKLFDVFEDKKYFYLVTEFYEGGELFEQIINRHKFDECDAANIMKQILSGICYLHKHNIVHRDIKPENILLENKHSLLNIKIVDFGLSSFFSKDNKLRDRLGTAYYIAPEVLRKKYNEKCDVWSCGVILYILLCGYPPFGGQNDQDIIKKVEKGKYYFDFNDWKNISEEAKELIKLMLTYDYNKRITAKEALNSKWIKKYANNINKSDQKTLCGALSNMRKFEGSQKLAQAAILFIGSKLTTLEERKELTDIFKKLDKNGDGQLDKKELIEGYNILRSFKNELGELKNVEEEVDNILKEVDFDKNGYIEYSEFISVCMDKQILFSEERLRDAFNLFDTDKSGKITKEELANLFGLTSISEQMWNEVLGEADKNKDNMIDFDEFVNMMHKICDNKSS
L-lactate dehydrogenase (Plasmodium falciparum (isolate CDC / Honduras)), sequence (Q27743 whole entry, looked up): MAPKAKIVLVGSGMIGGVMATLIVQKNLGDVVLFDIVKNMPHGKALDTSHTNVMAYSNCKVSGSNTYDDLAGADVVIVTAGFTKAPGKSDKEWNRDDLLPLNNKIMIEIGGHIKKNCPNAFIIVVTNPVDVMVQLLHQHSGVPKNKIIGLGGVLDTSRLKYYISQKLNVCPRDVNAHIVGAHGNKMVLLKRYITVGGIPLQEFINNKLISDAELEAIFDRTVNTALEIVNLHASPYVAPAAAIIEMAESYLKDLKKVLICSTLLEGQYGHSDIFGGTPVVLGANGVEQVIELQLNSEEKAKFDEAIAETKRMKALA
Protein kinase 7 (PK7), Plasmodium falciparum 3D7 (PF3D7_0213400), sequence (Q7YTF7 1-343): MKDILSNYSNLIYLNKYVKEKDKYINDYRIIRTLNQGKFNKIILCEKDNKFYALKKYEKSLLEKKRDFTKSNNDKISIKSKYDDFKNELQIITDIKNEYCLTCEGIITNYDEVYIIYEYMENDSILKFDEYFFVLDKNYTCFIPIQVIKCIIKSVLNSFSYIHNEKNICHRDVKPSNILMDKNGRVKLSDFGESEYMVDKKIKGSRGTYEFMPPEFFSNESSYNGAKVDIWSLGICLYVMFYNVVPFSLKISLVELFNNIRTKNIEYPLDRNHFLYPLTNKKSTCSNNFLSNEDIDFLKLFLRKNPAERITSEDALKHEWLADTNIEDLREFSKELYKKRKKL
Plasmodium falciparum protein kinase 6 (PK6, PF3D7_1337100), sequence (Q8IDW1 1-305): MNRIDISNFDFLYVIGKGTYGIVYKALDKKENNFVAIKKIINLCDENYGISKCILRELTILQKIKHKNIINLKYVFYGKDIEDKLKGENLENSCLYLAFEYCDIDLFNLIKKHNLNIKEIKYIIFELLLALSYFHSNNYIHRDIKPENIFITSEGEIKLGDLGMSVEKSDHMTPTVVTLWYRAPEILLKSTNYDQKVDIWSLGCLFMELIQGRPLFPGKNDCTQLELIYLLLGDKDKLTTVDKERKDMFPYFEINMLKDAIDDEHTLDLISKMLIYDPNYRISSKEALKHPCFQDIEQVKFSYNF

SMILES | growth inhibition [1] | inhibition [2] | inhibition [3] [%] | growth inhibition [4] | outcome [5] | outcome [6] | outcome [7] | outcome [8]
Cc1ccc(CN2CCN(CC(O)COc3ccc4c(c3)CCC4)CC2)cc1 (stereo not drawn) | -4% | -15% | -3 | 95% (active) | inactive | inactive | inactive | inactive
COc1c(C2CCN(CCCCNC(=O)c3ccc(-c4ccc(C#N)cc4)cc3)CC2)cc(Cl)c2c1CCCC2 | 59% (active) | 45% | 0 | 93% (active) | inactive | inactive | inactive | inactive
Cc1ccc(C2(CN3CCC(NC(=O)c4ccn[nH]4)CC3)CCCCC2)cc1 | 96% (active) | -6% | -3 | 97% (active) | inactive | inactive | inactive | inactive
Nc1c(Cl)cc(C(O)CNCCCCCCOCCC=C2CCOCC2)cc1Cl (stereo not drawn) | 9% | 7% | 0 | 100% (active) | inactive | inactive | inactive | inactive
CCNc1cc(C(=O)N[C@@H](Cc2ccccc2)[C@H](O)CNC(C)(C)CCCC(C)C)cc(N2CCCCS2(=O)=O)c1 | 98% (active) | 5% | 2 | 98% (active) | inactive | inactive | inactive | inactive
C=CCOC(=O)N1CCC(CNCc2cccc(-c3ccc(-c4nc5c(C)cccc5[nH]4)s3)c2)C1 (stereo not drawn) | 82% (active) | 11% | -6 | 101% (active) | inactive | inactive | inactive | inactive
COc1ccc2nccc([C@@H](O)CN3CCC(NCc4cc5c(cc4F)SCC(=O)N5)CC3)c2n1 | 27% | 14% | 3 | 96% (active) | inactive | inactive | inactive | inactive
N#Cc1ccc(-c2cnc3ccc(NCc4ccc(S(N)(=O)=O)cc4)nn23)cc1 | 100% (active) | 7% | 5 | 98% (active) | inactive | inactive | inactive | inactive
Cc1cc2nc(-c3ccc(C(=O)NCc4ccc(C(C)(C)C)cc4)cc3)[nH]c2cc1C | 59% (active) | 3% | -3 | 101% (active) | inactive | inactive | inactive | inactive
Oc1ccc(CCNCCCCCCNCCCc2ccc(Cl)cc2)cc1O | 3% | 13% | -2 | 87% (active) | inactive | inactive | inactive | inactive
CNC(=O)Cc1ccc(C(=O)Nc2cccc(-c3cccc(-c4nc5c(C)cccc5[nH]4)c3)c2)cc1 | 53% (active) | 15% | 0 | 96% (active) | inactive | inactive | inactive | inactive
Cc1nn(CC(C)C)c2sc(C(=O)Nc3nc(-c4ccccn4)cs3)cc12 | 67% (active) | 29% | 1 | 96% (active) | inactive | inactive | inactive | inactive
O=c1[nH]c(Cc2ccccc2)nc2ccc(Cl)cc12 | 76% (active) | 13% | 3 | 92% (active) | inactive | inactive | inactive | inactive
Clc1ccc(Nc2nc(-c3ccccn3)cs2)nc1 | 90% (active) | 36% | -1 | 95% (active) | inactive | inactive | inactive | inactive
CC(C)(C)CC(C)(C)c1ccc(O)c(C(=O)Nc2ccc([N+](=O)[O-])cc2)c1 | 99% (active) | 80% (active) | 5 | 97% (active) | inactive | inactive | inactive | inactive
COc1cc2nc(NC3CCN(Cc4ccccc4)CC3)nc(N)c2cc1OC | 30% | 27% | -2 | 101% (active) | inactive | inactive | inactive | inactive
O=C(/C=C/c1ccc(Br)cc1)NCCCCCN1CCC(c2c[nH]c3ccccc23)CC1 | 19% | 73% (active) | -2 | 99% (active) | inactive | inactive | inactive | inactive
Fc1cccc(COc2ccc(Nc3ncnc4sc(C#CCNC5CCC5)cc34)cc2Cl)c1 | 73% (active) | 15% | 9 | 100% (active) | inactive | inactive | inactive | inactive
CCOC(=O)C(C(=O)OCC)c1nc(C)ns1 | -3% | 10% | -3 | 99% (active) | inactive | inactive | inactive | inactive
CCCc1cc(NC2CCN(C)CC2)nc(Nc2ccc(C)cc2)n1 | 20% | 25% | -1 | 101% (active) | inactive | inactive | inactive | inactive
COc1ccc(CCN(C)CCCN2CCC(NC(=O)c3cccc4c(=O)c5ccccc5sc34)CC2)cc1OC | 79% (active) | 67% (active) | 4 | 97% (active) | inactive | inactive | inactive | inactive

SMILES | growth inhibition [1] | inhibition [2] | inhibition [3] [%] | growth inhibition [4] | outcome [5] | outcome [6] | outcome [7] | outcome [8]
Cc1nn(C)c(C)c1CN(Cc1nc(-c2cccc(Oc3ccccc3)c2)oc1C)C1CC1 | 98% (active) | 7% | 0 | 101% (active) | inactive | inactive | inactive | inactive
Fc1ccc2nc(-c3cccc(-c4cccc(CNCc5ccccc5)c4)c3)[nH]c2c1 | 52% (active) | 24% | -9 | 102% (active) | inactive | inactive | inactive | inactive
CN1CCN(CCCN(Cc2cccc(-c3ccc(CNCc4ccc5c(c4)OCO5)cc3)c2)C(=O)CCC2CCCC2)CC1 | 84% (active) | 91% (active) | -6 | 98% (active) | inactive | inactive | inactive | inactive
O=C(Nc1ccc(N2CCN(Cc3cccc(F)c3)CC2)cc1)c1cccs1 | 92% (active) | -5% | -1 | 95% (active) | inactive | inactive | inactive | inactive
N#Cc1cncc(-c2nc3c(N4CCC(Cc5ccccc5)CC4)cccc3n2CCNCc2ccccc2)c1 | 99% (active) | 2% | -1 | 99% (active) | inactive | inactive | inactive | inactive
c1cncc(CCNCc2ccc(-c3cccc(-c4nc5ccccc5[nH]4)c3)cc2)c1 | 99% (active) | 39% | -2 | 102% (active) | inactive | inactive | inactive | inactive
Oc1cc2c(cc1CN1CCN(Cc3ccccc3F)CC1)CCC2 | 94% (active) | 2% | -3 | 98% (active) | inactive | inactive | inactive | inactive
N#Cc1nc2ccc(OCCN(Cc3ccccc3C(F)(F)F)c3ccc(C#N)c(C(F)(F)F)c3)cc2s1 | 47% | 23% | 6 | 93% (active) | inactive | inactive | inactive | inactive
Cc1cccc(CNc2ncc(C)c(NCCC(=O)Nc3ccccc3)n2)c1 | 10% | 18% | 5 | 81% (active) | inactive | inactive | inactive | inactive
CN1CCCC1CCOc1ccc2c(c1)N(C(=O)Nc1cc(Br)cc(C(F)(F)F)c1)CC2 (stereo not drawn) | 97% (active) | 13% | -6 | 102% (active) | inactive | inactive | inactive | inactive
CC(C)(C)c1cc(C(=O)N2CCN(c3ncccc3C(F)(F)F)CC2)n(Cc2ccccc2)n1 | 99% (active) | -8% | 1 | 100% (active) | inactive | inactive | inactive | inactive
COc1cccc(-c2cnc(N)c(-c3nc4ccc(F)cc4[nH]3)c2)c1 | 43% | 47% | 5 | 97% (active) | inactive | inactive | inactive | inactive
O=C(Nc1cccc(-c2nn3ccccc3c2-c2ccnc(Nc3cccc(C(F)(F)F)c3)n2)c1)c1c(F)cccc1F | 91% (active) | 43% | -2 | 97% (active) | inactive | inactive | inactive | inactive
CN1CCCN(Cc2ccc(-c3ccc(NC(=O)c4cccc(C#N)c4)cc3)cc2)CC1 | 67% (active) | 46% | -8 | 97% (active) | inactive | inactive | inactive | inactive
COc1ccc2ncc(C#N)c(CCN3[C@@H]4CC[C@H]3CC(NCc3ccc5c(n3)NC(=O)CS5)C4)c2c1 (stereo partly drawn) | 27% | 6% | -1 | 95% (active) | inactive | inactive | inactive | inactive
CN(C)c1cccc(-c2cnc3ccc(NCc4cccc(Cl)c4)nn23)c1 | 98% (active) | 11% | -3 | 99% (active) | inactive | inactive | inactive | inactive
CC(C)Sc1nc2c(c(=O)n1Cc1ccco1)C1(CCCC1)Cc1ccccc1-2 | 10% | 8% | 4 | 98% (active) | inactive | inactive | inactive | inactive
O=C(Nc1ccc(OC(F)(F)F)cc1)NC1CCN(c2ccnc3ccccc23)CC1 | 40% | 40% | -7 | 101% (active) | inactive | inactive | inactive | inactive
COc1ccc(CNC2CCN(C)CC2)cc1-c1ccc(S(=O)(=O)NCC2CCCO2)s1 (stereo not drawn) | 18% | 18% | 5 | 95% (active) | inactive | inactive | inactive | inactive
Fc1cccc(COc2ccc(Nc3ncnc4ccc(-c5nnc(C(F)(F)F)o5)cc34)cc2Cl)c1 | 77% (active) | 14% | 5 | 101% (active) | inactive | inactive | inactive | inactive
